IL-1B inflam inh – blocks inflammasome-driven IL-1 beta release. actives 4.7% (n = 360,000). THP-1 LPS/ATP IL-1B secretion, AlphaLISA, 16 h; active compounds read low. activity change, % at 57.5 µM; in the data active means activity change below about -50%; inconclusive means mostly about -30% to -49%
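Secreted IL-1B measured by AlphaLISA bead assay after 16 h compound exposure of THP-1 cells; compounds (final up to 57.5 uM) added 1 h before LPS (250 ng/mL) and ATP (1.25 mM) stimulation; lower signal means less secretion.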
TDP1 inh – TDP1 (human) enzyme inhibition. Potency, µM (series often up to 130 µM), hits mostly inhibitors. recombinant TDP1, AlphaScreen DNA substrate cleavage. AID 485290. Q9NUW8. actives 0.28% (n = 350,000); further: nearly all actives have a fitted effect of over 40% in size
Target sequence (Q9NUW8 whole entry, looked up): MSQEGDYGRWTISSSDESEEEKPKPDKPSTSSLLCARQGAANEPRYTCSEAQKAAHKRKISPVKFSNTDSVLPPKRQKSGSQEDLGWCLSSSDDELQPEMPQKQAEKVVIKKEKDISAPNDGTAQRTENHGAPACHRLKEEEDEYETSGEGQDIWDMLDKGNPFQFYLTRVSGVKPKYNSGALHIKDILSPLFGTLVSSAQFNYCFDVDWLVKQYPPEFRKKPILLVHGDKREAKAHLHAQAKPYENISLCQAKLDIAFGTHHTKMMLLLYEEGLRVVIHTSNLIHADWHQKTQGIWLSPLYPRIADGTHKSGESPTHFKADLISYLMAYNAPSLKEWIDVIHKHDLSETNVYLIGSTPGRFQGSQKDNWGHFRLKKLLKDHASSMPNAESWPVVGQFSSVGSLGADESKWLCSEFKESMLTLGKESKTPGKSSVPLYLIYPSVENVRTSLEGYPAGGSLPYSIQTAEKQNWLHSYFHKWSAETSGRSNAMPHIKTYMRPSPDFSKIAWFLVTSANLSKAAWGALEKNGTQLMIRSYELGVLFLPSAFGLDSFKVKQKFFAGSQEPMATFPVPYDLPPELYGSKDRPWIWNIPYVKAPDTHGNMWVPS
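Enzyme-compound mixtures sat 15 min at room temperature, followed by a 5 min reaction with 15 nM final substrate and 10 min with AlphaScreen beads. Recombinant human Tdp1 was used at 1 nM final.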
Giardia killer – kills Giardia lamblia; activity change, % at 7.66 µM, hits read low; AID 540267; Giardia lamblia trophozoite viability; actives 0.15% (n = 340,000); in the data active means activity change below about -80%; inconclusive means between about -30% and that limit;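 further: parasites exposed to compound for two days anaerobically before the ATP read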
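Luminescent ATP signal served as the viability read-out, measured 15-30 min after adding ATP detection reagent to trophozoites that had been incubated with compounds for 48 hrs at 37 deg C anaerobically at 100 cells/well.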
DT40 TDP1 no CPT – qHTS for Inhibitors of human tyrosyl-DNA phosphodiesterase 1 (TDP1): qHTS in cells in absence of CPT | DT40 Tdp1-/- hTDP1 cells, no CPT, ATP luminescence, 48 h | Potency, µM (titrated, usually from 46.2 µM), actives largely listed as inhibitors | actives 15% (n = 420,000) | AID 686978, 2013; further: nearly all actives have a fitted effect of over 55% in size
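Cells were dispensed at 400 per well, compounds added by pin tool, plates incubated ≥48 hr at 37 °C, then CellTiter-Glo added for 30 min at room temperature before luminescence reading. Line: DT40 Tdp1-/- complemented with hTDP1; camptothecin omitted.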
TDP1 cell CPT – growth inhibition of DT40 Tdp1-/-;hTDP1 cells with camptothecin (screen for TDP1 inhibitors); Potency, µM (series often up to 46.2 µM), actives largely listed as inhibitors; chicken DT40 Tdp1-/-;hTDP1 cells + 20 nM CPT, ATP luminescence, 48 h; actives 12% (n = 420,000); AID 686979; further: nearly all actives have a fitted effect of over 55% in size
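Chicken DT40 Tdp1-/- cells stably complemented with human TDP1 were seeded at 400 cells/well in medium containing 20 nM camptothecin, exposed to pin-transferred compounds, and grown at 37 °C for at least 48 hr. Viability was read as ATP luminescence.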
ELG1 repair inh – ELG1-dependent DNA repair inhibition | HEK293T ELG1-luciferase reporter, luminescence, 16 h; DNA damage induced by 5-fluorouridine | Potency, µM (highest dose often 46.1 µM), hits mostly inhibitors | actives 2.3% (n = 330,000) | AID 504467; further: nearly all actives have a fitted effect of over 55% in size
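Step one: seed 2,000 cells per well. Step two: pin-transfer compound or DMSO alongside 5-fluorouridine. Step three: incubate 16 hr, 37 °C, 5% CO2. Step four: add ONE-Glo, wait 30 min, read luminescence.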
Hits are given with their value; [ ] = remark or other dose. Shown are actives, neighbours in structure and some others; about 19% of the full set was active somewhere. Unless noted, the call rests on the fitted dose curve; in most records, active means well fitted curve in the direction sought with a large enough effect; inconclusive means small, poorly fitted or top-dose-only effect, or another doubt; inactive means no such curve, though single readings can be large; an effect the other way counts as inactive or inconclusive.

How did COc1ccc(C2SCCN2C(=S)Nc2ccc(Cl)cc2)cc1 (stereo unspecified) do in these assays?
IL-1B inflam inh: inactive; TDP1 inh: inactive; Giardia killer: inactive; DT40 TDP1 no CPT: inactive; TDP1 cell CPT: inactive; ELG1 repair inh: inactive

How did CC(C)Nc1ccc(-c2nc(-c3ccco3)no2)cc1[N+](=O)[O-] do in these assays?
TDP1 inh: inactive; DT40 TDP1 no CPT: 16µM; TDP1 cell CPT: inconclusive

What do the screens show for `COc1ccc([C@H]2C[C@@H](n3cc(-c4ccc(F)cc4)nn3)[C@H](O)CN2CC2CCCCC2)cc1`?
IL-1B inflam inh: inactive; DT40 TDP1 no CPT: inconclusive; TDP1 cell CPT: inconclusive

How did O=C(Nc1nc(-c2cc3ccccc3oc2=O)cs1)c1ccco1 do in these assays?
IL-1B inflam inh: inactive; TDP1 inh: inactive; Giardia killer: inactive; DT40 TDP1 no CPT: inconclusive; TDP1 cell CPT: inconclusive; ELG1 repair inh: inactive

How did COc1ccc(NC(=O)c2cc3c(-c4ccccc4F)nn(C)c3s2)c(OC)c1 do in these assays?
TDP1 inh: inactive; DT40 TDP1 no CPT: 10µM; TDP1 cell CPT: 10µM

Results for CCc1nc2ccc(C(=O)N(C)Cc3ccco3)cn2c1N(C)CCCc1ccccc1 ?
IL-1B inflam inh: inconclusive; DT40 TDP1 no CPT: 16µM; TDP1 cell CPT: 16µM

What do the screens show for `CCOc1cc(/C=N/O)ccc1OCc1ccc(F)cc1`?
IL-1B inflam inh: inactive; TDP1 inh: inactive; Giardia killer: inactive; DT40 TDP1 no CPT: inconclusive; TDP1 cell CPT: inconclusive; ELG1 repair inh: inactive

What do the screens show for `O=C(CSc1nc2cc([N+](=O)[O-])ccc2n1-c1ccccc1)NCc1ccc2c(c1)OCO2`?
IL-1B inflam inh: inactive; TDP1 inh: inactive; Giardia killer: inactive; DT40 TDP1 no CPT: 23.1µM; TDP1 cell CPT: 14.6µM; ELG1 repair inh: inactive

How did CC(=O)OCC#CCSc1nc2ccccc2n1C do in these assays?
IL-1B inflam inh: inactive; TDP1 inh: inactive; Giardia killer: inactive; DT40 TDP1 no CPT: inactive; TDP1 cell CPT: inactive; ELG1 repair inh: inactive

How did COc1cccc(CNC(=O)c2cc(Sc3cccc(Cl)c3)nc3ccccc23)c1 do in these assays?
TDP1 inh: inactive; DT40 TDP1 no CPT: 15µM; TDP1 cell CPT: inconclusive

What do the screens show for `Cc1nn2c(nc(N3CCCCC3)c3ccccc32)c1C=O`?
IL-1B inflam inh: -74; TDP1 inh: inactive; Giardia killer: inactive; DT40 TDP1 no CPT: inconclusive; TDP1 cell CPT: inactive; ELG1 repair inh: inconclusive

Results for Cc1ccc(-c2nnc(-c3ccccc3)o2)cc1 ?
IL-1B inflam inh: inactive; TDP1 inh: inactive; Giardia killer: inactive; DT40 TDP1 no CPT: inconclusive; TDP1 cell CPT: inactive; ELG1 repair inh: inconclusive

What do the screens show for `CCCN(CC(=O)Nc1ccccc1C)C(=O)C1CCN(S(=O)(=O)c2cccc(C(F)(F)F)c2)CC1`?
IL-1B inflam inh: inactive; TDP1 inh: inactive; Giardia killer: inactive; DT40 TDP1 no CPT: inactive; TDP1 cell CPT: inactive; ELG1 repair inh: inactive

How did O=[N+]([O-])c1ccc(C2Nc3cccc4cccc(c34)N2)cc1 do in these assays?
IL-1B inflam inh: inactive; TDP1 inh: inactive; Giardia killer: inactive; DT40 TDP1 no CPT: inactive; TDP1 cell CPT: inactive; ELG1 repair inh: inconclusive

How did COC(=O)c1ccccc1NC(=O)c1ccc(F)cc1F do in these assays?
TDP1 inh: inactive

What do the screens show for `Cc1cccc(NC(=O)CN(C)S(=O)(=O)c2ccc3c(c2)n(C)c(=O)c(=O)n3C)c1C`?
IL-1B inflam inh: inactive; TDP1 inh: inactive; Giardia killer: inactive; DT40 TDP1 no CPT: inactive; TDP1 cell CPT: inactive; ELG1 repair inh: inactive

How did Fc1ccc(Br)cc1C1C=C(c2ccc(Br)s2)Nc2ncnn21 (stereo unspecified) do in these assays?
IL-1B inflam inh: inactive; TDP1 inh: inactive; Giardia killer: inactive; DT40 TDP1 no CPT: 0.65µM; TDP1 cell CPT: 0.92µM; ELG1 repair inh: inactive

How did CC(=O)Nc1ccc(NC(=O)C2(C)Cc3c(-c4ccccc4)ccnc3O2)cc1 (stereo unspecified) do in these assays?
IL-1B inflam inh: inactive; DT40 TDP1 no CPT: inactive; TDP1 cell CPT: inconclusive

What do the screens show for `CCOC(=O)c1sc(NC(=O)C2c3ccccc3Oc3ccccc32)c(C(=O)OCC)c1C`?
TDP1 inh: inactive; DT40 TDP1 no CPT: inactive; TDP1 cell CPT: inactive

What do the screens show for `COc1ccccc1NC(=O)c1c(Nc2ccccc2F)sc(C(=O)Nc2cccc(Cl)c2)c1N`?
IL-1B inflam inh: inconclusive; TDP1 inh: inactive; Giardia killer: inactive; DT40 TDP1 no CPT: 26µM; TDP1 cell CPT: inconclusive; ELG1 repair inh: inconclusive

Results for CCOc1ccc(-n2c(Cc3ccccc3)nnc2SCc2nc(-c3ccccc3C)no2)cc1 ?
TDP1 inh: inactive; DT40 TDP1 no CPT: inconclusive; TDP1 cell CPT: inconclusive

Results for NC(=S)N=Nc1ccc(O)cc1 ?
IL-1B inflam inh: inactive; Giardia killer: inactive; DT40 TDP1 no CPT: 18.4µM; TDP1 cell CPT: 20.6µM

What do the screens show for `COc1ccc(C(=O)COC(=O)/C=C/c2ccccc2)c(OC)c1`?
IL-1B inflam inh: inactive; TDP1 inh: inactive; Giardia killer: inactive; DT40 TDP1 no CPT: inactive; TDP1 cell CPT: inactive; ELG1 repair inh: inconclusive

What do the screens show for `CCC(c1nnnn1-c1ccc2c(c1)OCCO2)N1CCN(c2ncccc2C(F)(F)F)CC1` (stereo unspecified)?
IL-1B inflam inh: inactive; DT40 TDP1 no CPT: 18.4µM; TDP1 cell CPT: inconclusive

Results for O=C(c1ccc(-c2ccc(Cl)cc2)o1)N1CCN(c2ccc([N+](=O)[O-])cc2Cl)CC1 ?
IL-1B inflam inh: inactive; TDP1 inh: inactive; Giardia killer: inactive; DT40 TDP1 no CPT: 2.59µM; TDP1 cell CPT: 5.17µM; ELG1 repair inh: inconclusive

How did Cc1ccc2occ(CC(=O)N(Cc3ccc(Cl)cc3)Cc3ccco3)c2c1 do in these assays?
TDP1 inh: inactive; DT40 TDP1 no CPT: 23µM; TDP1 cell CPT: inconclusive

Results for C=Cc1ccc(Cn2c(=O)n(CCCOC)c(=O)c3sccc32)cc1 ?
IL-1B inflam inh: -88.0; Giardia killer: inactive; DT40 TDP1 no CPT: inconclusive; TDP1 cell CPT: inconclusive; ELG1 repair inh: 20.6µM

Results for CC(C)(c1cc(Br)c(OCC(Br)CBr)c(Br)c1)c1cc(Br)c(OCC(Br)CBr)c(Br)c1 (stereo unspecified) ?
TDP1 inh: inactive

What do the screens show for `O=C(Nc1cccc(C(=O)N2CCCC2)c1)C1CC1`?
IL-1B inflam inh: inactive; Giardia killer: inactive; DT40 TDP1 no CPT: inactive; TDP1 cell CPT: inactive

Results for O=C(COC(=O)CN1C(=O)COc2ccccc21)NCc1ccc(F)cc1 ?
IL-1B inflam inh: inactive; TDP1 inh: inactive; Giardia killer: inactive; DT40 TDP1 no CPT: inactive; TDP1 cell CPT: inactive; ELG1 repair inh: inactive
